Assay [1] deals with PGR (gene 5241) (UniProt P06401). Briefly: TOX21_PR_BLA_Followup_Antagonist_ratio: Tox21 HEK293 Progesterone Receptor (PR) Antagonism Beta-lactamase Follow-Up Assay, Ratio (AID 2283934). The gist of the method: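 PR-UAS-bla HEK293T cells, 3,000/well in 2% charcoal-stripped FBS, given compound plus 1nM R5020 agonist for 16 hr at 37C. Beta-lactamase FRET substrate 2 hours, ratio cleaved/uncleaved fluorescence; viability by CellTiter-Glo in same wells.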

A short description of assay [2]: TOX21_PR_BLA_Followup_Agonist_viability: Viability Assessment in the Tox21 HEK293 Progesterone Receptor (PR) Agonism Beta-lactamase Follow-Up Assay (AID 2283935).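 Also: signal loss means lower viability so actives are cytotoxic.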 Summed up: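 PR-UAS-bla HEK293T cells in 2% charcoal-stripped FBS medium, plated 6 hr before compound addition, exposed 16 hr at 37C. Viability read by CellTiter-Glo ATP luminescence after 30 min at room temperature, in the same wells as the beta-lactamase readout.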

Assay [3] in a line: TOX21_PR_BLA_Followup_Antagonist_viability: Viability Assessment in the Tox21 HEK293 Progesterone Receptor (PR) Antagonism Beta-lactamase Follow-Up Assay (AID 2283936).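 Also: hits lower the luminescence signal meaning cytotoxicity.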 Summed up:
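PR-UAS-bla HEK293T cells (3,000/well, 2% charcoal-stripped FBS) given compound plus R5020 agonist, 16 h at 37C. CellTiter-Glo added after bla read, 30 min at room temperature; luminescence loss indicates cytotoxicity.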

For assay [4], the target named is PGR (gene 5241) (UniProt P06401). Briefly: TOX21_PR_LUC_Followup_Agonist: Tox21 HEK293 Progesterone Receptor (PR) Agonism Luciferase Follow-Up Assay (AID 2283937; active = hit-call score of the fitted dose curve at least 0.9, where 1 is the maximum; inactive = score below 0.9). The gist of the method: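 HEK293-PR-A-luc cells, conditioned 5 days in 10% charcoal-stripped FBS medium, seeded 3,000/well for 5 h, then compound-treated 16 h at 37C. ONE-Glo luminescence read after 30 min at room temperature; gain of signal versus DMSO.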

For assay [5] the target is unchanged. Put plainly: TOX21_PR_LUC_Followup_Antagonist: Tox21 HEK293 Progesterone Receptor (PR) Antagonism Luciferase Follow-Up Assay (AID 2283938).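 Also: curve fitted upward as signal gain over DMSO baseline despite antagonist label.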 Summed up:
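HEK293-PR-A-luc cells, 3,000/well, preincubated 5 h at 37C before compound addition in DMSO; 16 h compound exposure at 37C. ONE-Glo luciferase luminescence read after 30 min at room temperature, fitted relative to DMSO baseline.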

The nature of assay [6]: TOX21_PR_LUC_Followup_Antagonist_viability: Viability Assessment in the Tox21 HEK293 Progesterone Receptor (PR) Antagonism Luciferase Follow-Up Assay (AID 2283940). Summed up:
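HEK293-PR-A-luc cells kept in charcoal-stripped FBS medium were plated 5 h before compound addition, then exposed 16 h at 37C; viability read as cellular ATP by luciferase luminescence, loss of signal indicating cytotoxicity.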

Assay [7] is described as follows: TOX21_PR_LUC_Followup_Agonist_viability: Viability Assessment in the Tox21 HEK293 Progesterone Receptor (PR) Agonism Luciferase Follow-Up Assay (AID 2283941).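 Also: loss of signal means cytotoxicity so actives lower viability.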 Summed up: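 HEK293-PR-A-luc cells, kept in 10% charcoal-stripped FBS medium, were treated with compounds for 16 h at 37C. Viability read as cellular ATP by luciferase-coupled luminescence; loss of signal indicates cytotoxicity.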

The target of assay [8] is Thyroid hormone receptor alpha (Rattus norvegicus) + Thyroid hormone receptor beta (Rattus norvegicus) (UniProt P18113+P63059). Put plainly: TOX21_TR_LUC_GH3_Antagonist_Followup: Tox21 GH3 Thyroid Hormone Receptor Antagonism Luciferase Follow-Up Assay (AID 2283942). The gist of the method:
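Confirmatory qHTS, antagonist mode: T3 (1.0 nM final) + test cpd, 15 conc, 92 uM–5nM final, GH3 rat pituitary line, 24 h, 37C. Luc reporter, RLU vs DMSO.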

For assay [9], the target named is THRB (gene 7068) (UniProt P10828). Put plainly: TOX21_TRB_BLA_Antagonist_Followup_ratio: Tox21 Thyroid Hormone Receptor beta Antagonism Beta-lactamase (BLA) Follow-Up Assay, Ratio (AID 2283958). Summed up: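 HEK293T cells with a GAL4-TRb LBD fusion and UAS-bla reporter, 3,000 cells/well in phenol red-free DMEM with 2% charcoal-stripped FBS. Exposed 18 h at 37C to 11 concentrations in triplicate; CCF4 460:530 nm ratio after 2 h, DMSO-referenced.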

Assay [10] has the same target. Briefly: TOX21_TRB_COA_Antagonist_Followup_ratio: Tox21 Thyroid Hormone Receptor beta Antagonism through Coactivator Recruitment Follow-Up Assay, Ratio (AID 2283967). Summed up:
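Test compound was incubated with 5.0 nM GST-TRβ LBD in 0.10% BSA. Then 200 nM fluorescein-SRC-2 peptide and 2 nM terbium anti-GST antibody were added. TR-FRET (520:495 nm) was measured and normalized to DMSO and T3 controls.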

Assay [11] is described as follows: TOX21_TR_RXR_BLA_Antagonist_Followup_viability: Viability Assessment in the Tox21 Thyroid Hormone Receptor beta Retinoid X Receptor alpha (RXRa) Antagonism Beta-lactamase (BLA) Follow-Up Assay (AID 2283979). The gist of the method:
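Follow-up compounds (11 concentrations, triplicate) were incubated 16 h at 37C/5% CO2 with HEK293T RXRa-bla cells seeded at 2,500/well in charcoal-stripped-serum medium. ATP content by CellTiter-Glo luminescence gave viability; curves fitted in both directions against DMSO.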

This note sets out measurements from PubChem BioAssay (EPA / NIEHS).

Records with an inconclusive call do not appear. Activity calls are given as the source filed them. The calls were made as follows, unless noted: active = hit-call score of the fitted dose curve at least 0.9, where 1 is the maximum; inconclusive = response in the unintended direction; inactive = score below 0.9.

Sequence of PGR (gene 5241) (P06401 whole entry, looked up): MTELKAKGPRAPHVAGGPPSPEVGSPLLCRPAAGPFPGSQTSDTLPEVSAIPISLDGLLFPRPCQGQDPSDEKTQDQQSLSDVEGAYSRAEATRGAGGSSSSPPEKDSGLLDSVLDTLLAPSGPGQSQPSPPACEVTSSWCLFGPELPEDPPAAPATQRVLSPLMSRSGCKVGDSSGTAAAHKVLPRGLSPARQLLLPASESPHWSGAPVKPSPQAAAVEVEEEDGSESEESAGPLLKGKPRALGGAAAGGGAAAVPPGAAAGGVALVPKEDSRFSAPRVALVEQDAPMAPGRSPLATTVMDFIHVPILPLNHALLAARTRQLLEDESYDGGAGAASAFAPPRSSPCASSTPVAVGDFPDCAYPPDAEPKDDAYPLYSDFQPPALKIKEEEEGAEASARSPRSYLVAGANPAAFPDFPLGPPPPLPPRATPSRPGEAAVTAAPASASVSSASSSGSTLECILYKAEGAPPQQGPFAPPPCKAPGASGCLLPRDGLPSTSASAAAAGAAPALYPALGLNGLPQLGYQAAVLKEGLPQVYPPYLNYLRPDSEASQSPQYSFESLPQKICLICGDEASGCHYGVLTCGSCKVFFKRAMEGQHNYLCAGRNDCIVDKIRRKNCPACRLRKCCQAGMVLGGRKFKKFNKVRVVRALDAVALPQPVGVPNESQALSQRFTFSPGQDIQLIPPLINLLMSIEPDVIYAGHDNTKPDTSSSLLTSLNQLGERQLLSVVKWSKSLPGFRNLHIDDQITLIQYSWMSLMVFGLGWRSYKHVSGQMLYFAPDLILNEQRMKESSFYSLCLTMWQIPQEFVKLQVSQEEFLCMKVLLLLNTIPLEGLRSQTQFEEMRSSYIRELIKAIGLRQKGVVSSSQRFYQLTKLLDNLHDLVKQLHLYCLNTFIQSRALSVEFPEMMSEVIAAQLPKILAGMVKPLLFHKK
Sequence of THRB (gene 7068) (P10828 whole entry, looked up, the tested form may be a part): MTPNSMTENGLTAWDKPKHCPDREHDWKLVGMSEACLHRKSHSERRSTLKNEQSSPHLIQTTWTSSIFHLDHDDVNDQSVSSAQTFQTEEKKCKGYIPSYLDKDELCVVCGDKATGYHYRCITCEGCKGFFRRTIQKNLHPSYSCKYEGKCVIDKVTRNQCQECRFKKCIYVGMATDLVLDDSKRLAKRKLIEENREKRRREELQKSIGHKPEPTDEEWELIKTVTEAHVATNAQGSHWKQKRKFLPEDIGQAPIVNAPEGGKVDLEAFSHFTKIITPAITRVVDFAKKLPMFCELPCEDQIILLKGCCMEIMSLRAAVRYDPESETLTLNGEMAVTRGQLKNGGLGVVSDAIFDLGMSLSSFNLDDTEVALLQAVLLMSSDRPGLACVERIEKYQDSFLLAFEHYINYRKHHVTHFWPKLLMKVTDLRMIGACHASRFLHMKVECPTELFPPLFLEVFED

As to `CC(=O)OCC(=O)[C@H]1CC[C@H]2[C@@H]3CCC4=CC(=O)CC[C@]4(C)[C@H]3CC[C@]12C`, the result in assay [1], in [2], in assay [3], in [5], in assay [6] and in [7] was inactive. For the same compound, the result in assay [8], in assay [9], in assay [10] and in assay [11] was inactive. Moreover, the AC50 (commonly the concentration giving half of the maximal activity seen) in [4] is 29.7 nM (active).
